# In PubChem BioAssay (NCI):
# The panel holds about 83,000 compounds, 20% with a hit somewhere; the sample as a whole holds those more often.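 Interpretation: 100, growth as untreated; towards 0, rising growth inhibition; 0, no net growth; 0 to -100, cell death. Compounds scoring below 10 were considered active.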 Unmarked numbers belong to inactive results. Activity calls are given as the source filed them.
# Legend:
# Test in all cases: NCI-60 one-dose screen, 48 h (100 = growth as untreated, 0 = no growth, -100 = all killed)
# Details in all cases: 10 µM unless noted
# NCI-H23 lung = test system: NCI-H23 lung
# NCI-H226 lung = test system: NCI-H226 lung
# NCI-H322M lung = test system: NCI-H322M lung
# HOP-62 NSCLC = test system: HOP-62 NSCLC
# NCI-H460 lung = test system: NCI-H460 lung
# NCI-H522 lung = test system: NCI-H522 lung
# A549/ATCC NSCLC = test system: A549/ATCC NSCLC
# 786-0 renal = test system: 786-0 renal
# DU-145 prostate = test system: DU-145 prostate
# K-562 leukemia = test system: K-562 leukemia
# MALME-3M melanoma = test system: MALME-3M melanoma
# MDA-MB-231 breast = test system: MDA-MB-231 breast
# RXF 393 renal = test system: RXF 393 renal
# SF-268 CNS = test system: SF-268 CNS
# SF-539 CNS = test system: SF-539 CNS
# UACC-257 melanoma = test system: UACC-257 melanoma
# M14 melanoma = test system: M14 melanoma
# HCT-15 colon = test system: HCT-15 colon
# SF-295 CNS = test system: SF-295 CNS
# COLO 205 colon = test system: COLO 205 colon
SMILES,growth (NCI-H23 lung),growth (NCI-H226 lung),growth (NCI-H322M lung) [%],growth (HOP-62 NSCLC),growth (NCI-H460 lung),growth (NCI-H522 lung),growth (A549/ATCC NSCLC),growth (786-0 renal),growth (DU-145 prostate),growth (K-562 leukemia) [%],growth (MALME-3M melanoma),growth (MDA-MB-231 breast),growth (RXF 393 renal),growth (SF-268 CNS),growth (SF-539 CNS),growth (UACC-257 melanoma),growth (M14 melanoma),growth (HCT-15 colon),growth (SF-295 CNS),growth (COLO 205 colon)
O=C(Nc1ccc(OCc2nnc(-c3ccccc3)o2)c(F)c1)Nc1ccc(Cl)c(C(F)(F)F)c1,8.65% (active),59.3%,28.8,13.6%,-0.0623% (active),13.9%,11.6%,53.2%,10%,12.9,8.78% (active),29.3%,45.9%,36.2%,36.1%,28.3%,23.8%,11.8%,–,–
O=C(/C=C/c1cccnc1)NCCCCC1CCCN(C(=O)c2ccccc2)C1 (stereo not drawn),70.1%,98.5%,65.3,85.1%,29%,1.41% (active),49%,71.7%,33.4%,–,83.7%,82.6%,109%,74%,28%,109%,18.7%,42%,4.84% (active),–
Cc1ccccc1-c1cc(Cc2ccccc2O)c(=O)[nH]n1,103%,85.8%,115,108%,115%,93.3%,107%,98.9%,125%,91.7,151%,90.7%,140%,85.1%,107%,122%,120%,107%,113%,–
O=C1Nc2ccc(F)cc2/C1=C/c1nc(-c2ccc(F)cc2)n2ccccc12,104%,110%,124,96.4%,99.2%,108%,104%,114%,74.1%,106,91.3%,80%,108%,81.3%,104%,104%,83.2%,105%,92.1%,–
O=C(c1ccccc1)c1ccccc1Cl,100%,105%,108,105%,104%,92.4%,98.9%,98.8%,108%,100,102%,105%,111%,109%,100%,97.8%,101%,104%,110%,–
C=C(C)[C@H]1CC/C(C)=C/CC[C@]2(C)O[C@H]2CC/C(COC(C)=O)=C\C1=O,103%,130%,87.3,102%,116%,109%,37.7%,92.1%,140%,95.8,–,98.4%,105%,115%,117%,128%,105%,–,–,–
CCCCn1c(Cc2ccc(Cl)cc2)nc2cc(OC)c(OC)cc2c1=O,74.6%,66.4%,97.3,91.2%,90.6%,71.6%,66.3%,84.4%,75.5%,40.3,101%,70.2%,90%,80%,105%,55.5%,79.2%,75.4%,71.1%,–
O=Cc1c[nH]c2ccc(NC(=O)OCc3ccccc3)cc12,95.4%,89.7%,88.6,105%,68.4%,94.1%,106%,95.8%,113%,72.2,186%,88.4%,96.6%,102%,110%,85.6%,105%,67.1%,–,–
O=C(Nc1ccccc1Cl)c1cnc2ccc(C3CCNCC3)cn12,95%,65%,23.1,58.3%,86.4%,2.54% (active),66.7%,52.8%,56.7%,–,96.2%,61.3%,36.5%,60.7%,47%,82.5%,72.7%,46.6%,70.7%,–
Cc1c(C(N)=O)sc2ncn(CC(=O)Nc3ccc(Cl)cc3)c(=O)c12,110%,105%,114,97%,110%,141%,106%,104%,126%,96.8,–,108%,105%,119%,108%,148%,103%,117%,–,–
c1ccc2cc(C[n+]3ccn(CCCCCCCn4cc[n+](Cc5ccc6ccccc6c5)c4)c3)ccc2c1,14.4%,59.5%,58.6,32.6%,14.6%,5.87% (active),26.7%,95.8%,49.2%,19.1,-9.13% (active),49%,74%,34.4%,33.4%,15.8%,47.1%,82.6%,21.6%,–
COc1ccc(CCN2CCCN3C2=Nc2ccccc2S3(=O)=O)cc1,28.8%,61.7%,59.6,52.5%,13.4%,17.3%,31.7%,–,23%,15.6,68.8%,49.1%,-0.424% (active),63.1%,-28.2% (active),75.7%,31.1%,25.4%,14%,1.13% (active)
CCN(CC)c1ccc(CN(CC(=O)c2ccc(Cl)c(Cl)c2)Cc2ccccc2)cc1,97.6%,90.9%,110,96.9%,101%,106%,107%,–,104%,103,108%,99.9%,89.9%,102%,108%,112%,103%,99.8%,107%,104%
Cn1cc(-c2csc(-c3cn(C)c4ncccc34)n2)c2cccnc21,92.1%,107%,106,123%,98.4%,87.1%,89.7%,83.1%,–,–,106%,93.7%,98.4%,106%,99%,99.8%,96%,90.6%,98.3%,–
NC(N)=NN=c1c(=O)c2ccccc2c1=O,58%,94.6%,102,32.3%,0.312% (active),80.8%,95.1%,108%,-97.4% (active),–,-96.4% (active),90.8%,–,50.6%,112%,106%,-90.8% (active),43.4%,66%,–
CN1CCN(Cc2ccc(NC(=O)c3[nH]ncc3Nc3ccnc4ccnn34)cc2)CC1,62.3%,65.7%,79.6,93.5%,63.7%,55.7%,81.3%,–,47.4%,34.9,58.9%,99.9%,51.5%,63.7%,40.9%,77.9%,57.1%,98%,88.7%,39.5%
O=C1c2nsnc2C(=O)c2c(F)c(F)c(F)c(F)c21,-22.5% (active),-38.2% (active),26.9,-86% (active),-51.8% (active),-67.2% (active),-27.9% (active),-97.1% (active),–,–,-45.9% (active),-68.2% (active),-96.4% (active),-15.6% (active),-74.1% (active),-97.3% (active),-90.8% (active),-59.1% (active),-37% (active),–
